# This is a sample that favours compounds with a hit; in the whole collection about 2.8% have one here.
# EphB4 ephrin blk: antagonists of human EphB4-ephrin-B2 interaction. P54760. EphB4 LBD / TNYL-RAW-Alexa532 peptide, fluorescence polarization. inhibition, % at 7 µM. 97,000 compounds, 0.15% hits. AID 720;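 active = inhibition above the screen-wide mean inhibition plus 3 SD, cut at about 15% in these data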;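 also: 0% = DMSO wells and 100% = excess unlabeled TNYL-RAW peptide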
# ERa coact pot: ER-alpha (human) coactivator binding potentiation | P03372 | TR-FRET ERalpha-LBD/SRC-Cy5 coactivator binding, 2 h; 100 = basal binding, no effect | coactivator binding (% of control), % at 25.6 µM | 86,000 compounds, 1.3% hits; in the data active = activity above about 200%;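 also: binding measured in presence of low estradiol as agonist stimulus; 0% = peptide alone without receptor and 100% = receptor with peptide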
# Target sequence (P03372 whole entry, looked up, the tested form may be a part): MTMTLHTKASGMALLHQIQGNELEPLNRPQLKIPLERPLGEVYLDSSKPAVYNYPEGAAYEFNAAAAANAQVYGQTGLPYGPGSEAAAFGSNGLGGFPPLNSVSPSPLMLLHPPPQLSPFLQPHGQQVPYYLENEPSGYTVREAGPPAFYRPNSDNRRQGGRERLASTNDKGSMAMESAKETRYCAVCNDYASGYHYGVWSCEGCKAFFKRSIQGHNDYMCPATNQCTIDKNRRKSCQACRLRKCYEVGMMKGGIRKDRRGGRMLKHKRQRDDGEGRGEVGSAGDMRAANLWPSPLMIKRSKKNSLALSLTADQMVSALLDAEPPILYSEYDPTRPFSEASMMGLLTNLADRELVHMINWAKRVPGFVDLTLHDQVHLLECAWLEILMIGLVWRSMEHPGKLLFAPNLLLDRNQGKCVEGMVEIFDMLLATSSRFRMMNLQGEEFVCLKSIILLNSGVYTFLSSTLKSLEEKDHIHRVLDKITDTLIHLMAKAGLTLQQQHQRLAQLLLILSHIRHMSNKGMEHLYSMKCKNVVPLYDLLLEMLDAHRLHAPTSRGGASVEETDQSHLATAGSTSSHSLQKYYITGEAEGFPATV
# ERa coact inh: blocks coactivator binding to human estrogen receptor alpha. P03372. TR-FRET ER-alpha LBD / SRC-1 peptide, estradiol-bound. inhibition, % at 25.6 µM. 86,000 compounds, 1.7% hits; in the data active = inhibition above about 50%;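 also: 0% = receptor plus peptide control and 100% = peptide only without receptor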
# ERb coact inh: ER-beta (human) coactivator binding inhibition | 86,000 compounds, 1.3% hits | TR-FRET ER-beta LBD / SRC1-Cy5 peptide binding; receptor agonist-loaded with 1 µM estradiol | AID 633 | inhibition, % at 25.6 µM;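 active = compounds whose percent inhibition of the receptor-coactivator binding signal exceeds about 50% in the single-dose screen, limit read from the data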;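 also: 0% = receptor plus peptide wells without compound and 100% = peptide-only wells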
# * hit, by the source's call; / = no result shown; [ ] = another dose, or the depositor's remark.
SMILES,EphB4 ephrin blk,ERa coact pot,ERa coact inh,ERb coact inh
Cc1cccc(-n2c(SCc3cc(=O)n4ccsc4n3)nc3ccccc32)c1,5.5,53.5,60.1*,22.0
Cc1cc(C)n(-c2ccc(C(=O)OCC(=O)c3ccc(Br)s3)cc2)n1,8.6,206.9*,2.3,5.2
CN(C)S(=O)(=O)NCc1ccc2c(c1)OCO2,-5.8,105.5,-5.2,6.4
O=C(CCSc1nnc2scc(-c3ccccc3)n12)Nc1nc(-c2ccccc2)ns1,4.2,186.2,1.2,6.0
O=C(c1ccc(Br)o1)N1CCN(c2ccc3nnc(-c4ccc(F)cc4)n3n2)CC1,-3.0,125.1,27.1,24.2
COC(=O)CSc1nc2cc(C)cc(C)c2cc1C#N,1.3,210.2*,0.6,10.1
Cc1ccc(CNC(=O)CCSCCC(=O)NCc2ccc(C)cc2)cc1,4.0,112.2,7.3,0.3
O=C(NCc1ccc(Cl)cc1)c1cc(-c2cccs2)on1,-5.0,98.3,95.5*,14.4
CCOc1ccc(C(=O)CCN2CCCCC2)cc1,/,92.0,-1.8,58.7*
O=C(Cc1cccs1)Nc1nnc(Cc2ccccc2)s1,-3.9,35.9,96.3*[fluorescence artefact?],91.3*
NC(=O)c1ccc2c(c1)OCCO2,-8.0,121.2,8.1,21.4
O=C(Cc1cccs1)Nc1ccc(S(=O)(=O)N2CCCCC2)cc1,-7.3,18.2,96.2*[fluorescence artefact?],83.5*
N#Cc1ccsc1NC(=O)CSc1ncnc2ccccc12,-4.9,25.2,90.6*[fluorescence artefact?],61.3*
Cc1ccc(C(=O)CSc2nnc(-c3ccccc3)o2)cc1,2.2,116.7,2.1,4.2
O=C(c1ccc(NC2=NC3CS(=O)(=O)CC3S2)cc1)N1CCc2ccccc2C1 (stereo not given),/,89.7,-1.4,-7.3
CCN1CCc2c(sc(N)c2C#N)C1,6.4,25.9,65.4*[fluorescence artefact?],76.8*[fluorescence artefact?]
Cc1cc(=O)oc2cc(OCC(=O)OCC(=O)N3CCc4ccccc43)ccc12,-8.6,176.8,14.7,9.8
c1coc(-c2nnc3sc(Cc4cccs4)nn23)c1,-3.3,49.3,86.5*[fluorescence artefact?],67.1*
N#Cc1cc(Oc2cccnc2)c(Oc2cccnc2)cc1C#N,3.0,46.5,45.8,61.1*[fluorescence artefact?]
Cn1c(-c2ccc(C=O)s2)nc2c3ccccc3c3ccccc3c21,6.6,364.3*[fluorescence artefact?],32.3,-0.5
CCOc1ccc2nc(SCC#N)c(C#N)cc2c1,0.0,251.9*,12.4,12.4
CCOC(=O)c1c(C)[nH]c(C(=O)C(C)OC(=O)c2cccc(OCc3c(C)noc3C)c2)c1C (stereo not given),-2.5,103.4,-2.2,19.0
O=C(Cc1cccs1)Nc1ccccn1,1.2,71.7,56.1*,55.0*
Cc1nn(Cc2ccccc2Cl)c(C)c1C(=O)NCc1ccco1,-1.4,106.4,3.4,79.0*
CCOC(=O)CSc1nc2cc(OCC)ccc2cc1C#N,/,350.7*[fluorescence artefact?],12.5,17.9
SMILES,EphB4 ephrin blk,ERa coact pot,ERa coact inh,ERb coact inh
Cc1cc(C)cc(COn2ccnc2)c1,7.0,127.9,-2.9,-5.5
CCc1ccc(-n2nc3ccc(NC(=O)c4ccc5c(c4)OCO5)cc3n2)cc1,-4.1,362.4*[fluorescence artefact?],37.0,14.3
C[C@H](NC(=O)C1(c2ccccc2)CCN(C(=O)[C@H]2CSCN2C(=O)OC(C)(C)C)CC1)C(=O)O,-14.3,117.4,-7.5,-1.6
COCC(C)NC(=O)c1cccc(Cl)c1 (stereo not given),1.9,108.8,5.4,2.5
CCN(CC)S(=O)(=O)c1cccc(-c2nc3n(n2)Cc2ccccc2-3)c1,-3.6,160.8,4.1,11.3
CCCn1c(=O)c2ccccc2n2c(SCc3cc(=O)n4ccsc4n3)nnc12,-1.4,88.7,50.4*,31.4
CCOc1ccc2cc(C#N)c(SCC(=O)N3CCC(C)CC3)nc2c1,5.6,337.5*[fluorescence artefact?],7.3,25.5
CN(Cc1ccccc1)C(=O)CC(c1ccccc1)c1cc(Cl)ccc1O (stereo not given),-3.0,/,/,/
Clc1ccc(-c2nc3n(n2)Cc2ccccc2-3)cc1,-6.4,288.6*,20.8,15.8
CCN(CC)c1c(-c2ccccc2)c2cc(C)ccc2[nH]c1=O,/,248.1*[fluorescence artefact?],25.9,40.1
Cc1cc(NC(=O)CSc2nnc3c(C)cc4cc(C)c(C)cc4n23)no1,0.2,241.0*[fluorescence artefact?],74.3*[fluorescence artefact?],37.1
COc1ccc(-c2cc3ccccc3oc2=O)cc1NC(=O)c1ccc([N+](=O)[O-])o1,-3.6,/,/,/
CC(=O)Nc1ccc(S(=O)(=O)NCc2ccc3c(c2)cc(C)n3C)cc1,-6.8,80.9,12.6,40.3
COc1ccc(C(=O)CCN2CCCCCC2)cc1,-6.0,/,/,/
CCc1ccc2[nH]c(=O)c(C3C(C#N)=C(N)Oc4c3ccc3cccnc43)cc2c1 (stereo not given),4.5,76.1,79.6*,50.5*
Cc1cc(SCC(=O)c2ccc3c(c2)OCO3)nc2ccccc12,-0.9,440.7*[fluorescence artefact?],15.6,4.2
CCOC(=O)N1CCC(NC(=O)c2cc(C(=O)Nc3ccc(OC)c(OC)c3)ccc2CO)CC1,4.4,112.2,-5.0,1.6
Cc1ccc(C(C(=O)NC(C)(C)C)N(Cc2ccco2)C(=O)CCC(=O)Nc2nccs2)cc1 (stereo not given),3.8,98.8,-7.7,-7.3
Cc1ccccc1NC(=O)Cn1cnc2c1c(=O)n(C)c(=O)n2C,5.5,96.6,-8.9,62.5*
O=C(CSc1ncnc2c1oc1ccccc12)Nc1ccc2c(c1)OCCO2,-0.1,764.6*[fluorescence artefact?],42.8,56.9*[fluorescence artefact?]
COC(=O)c1c(C)oc2ccc(NS(=O)(=O)c3cc(OC)ccc3OC)cc12,7.5,102.3,-17.7,-13.8
Clc1ccc(-c2nn3c(-c4ccccc4)nnc3s2)cc1,/,130.3,39.9,37.9
COc1cc(C(=O)Nc2cc(C)ccn2)cc(OC)c1OC,0.9,89.5,-6.2,4.5
Cn1c(SCc2cc(=O)[nH]c3ccccc23)nnc1-c1ccc(Br)cc1,-2.0,89.8,6.2,-3.8
O=c1oc2c3c4c(cc2cc1-c1nc2ccccc2[nH]1)CCCN4CCC3,/,9.8,94.5*[fluorescence artefact?],58.3*[fluorescence artefact?]
SMILES,EphB4 ephrin blk,ERa coact pot,ERa coact inh,ERb coact inh
COc1cccc2cc(C(=O)Nc3cccc(C)n3)c(=O)oc12,/,253.2*,34.6,25.4
Cc1nn(Cc2ccc(Cl)cc2)c(C)c1NC(=O)c1cc(-c2ccc3c(c2)OCO3)on1,0.6,74.1,69.9*[fluorescence artefact?],18.6
N#Cc1ccsc1NC(=O)CSc1ncn[nH]1,10.5,76.5,7.9,6.7
CC1CC(C)CN(C(=O)CSc2nc(Cc3cccs3)nc3ccccc23)C1 (stereo not given),5.7,/,/,/
COCCSc1nc2c(c(=O)[nH]c(=O)n2C)n1CCC(C)C,-4.6,104.0,3.7,-15.6
O=C(Nc1nnc(-c2ccc3c(c2)CCCC3)o1)c1ccccc1,-4.2,88.8,2.4,-4.2
COc1ccc(C2CCCN2C(=O)Nc2ccccc2)cc1OC (stereo not given),3.9,104.7,-5.0,-6.4
CSc1ccc(Cl)c(C(=O)NCc2ccco2)c1,-8.9,106.1,11.6,9.0
O=C(c1ccccc1C(F)(F)F)N1CCN(S(=O)(=O)c2ccccc2)CC1,-0.5,121.0,-5.3,-8.5
Cc1nc(SCC(=O)O)c2oc3ccccc3c2n1,-1.1,107.4,-0.7,-0.7
Cc1sc2ncnc(SCC(=O)c3ccc(Cl)s3)c2c1C,6.8,243.1*,-0.4,-2.7

# Screens deposited in PubChem by several laboratories.
